Test results as given in the supplement of paper PMC6555819.

Assays:
Assay in all cases: PBM binding z-score (relative to random genomic background probes); higher = stronger binding; sequences stand for … in GC…GCGATTGACAGCGTAGAATGAAGG
[1] = tested on: RARb homodimer (NR concentration 270 nM)
Procedure, shortened: (§1)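 Binding z-scores take random background probes as their reference. They come from custom Agilent 4×180K protein-binding microarrays incubated 1 h with ligand-free nuclear receptor dimers, with antibodies against each partner (one per run) detecting binding. Scanned fluorescence was regression-normalized.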

[2] = tested on: RARg:RXRa (NR concentration 270 nM, RXRa partner concentration 90 nM)
Procedure, shortened: as §1

[3] = tested on: RARg homodimer (NR concentration 270 nM)
Procedure, shortened: as §1

[4] = tested on: RXRa DBDmut IVT, anti-RXR (DBD mutation: RXRa K156A/R161A, NR concentration 90 nM)
Procedure, shortened: as §1

[5] = tested on: RXRa homodimer (NR concentration 180 nM)
Procedure, shortened: as §1

[6] = tested on: THRa:RXRa (NR concentration 90 nM, RXRa partner concentration 90 nM)
Procedure, shortened: as §1

[7] = tested on: THRa homodimer (NR concentration 90 nM)
Procedure, shortened: as §1

[8] = tested on: VDR homodimer (NR concentration 270 nM)
Procedure, shortened: as §1

Row | Sequence | PBM binding z-score [1] | PBM binding z-score [2] | PBM binding z-score [3] | PBM binding z-score [4] | PBM binding z-score [5] | PBM binding z-score [6] | PBM binding z-score [7] | PBM binding z-score [8]
1 | CCAGACAGGTGAAAGGTTACTCAGTCTGGTACGC | 1.91 | 3.02 | 1.52 | 0.385 | 4.22 | 1.72 | 0.13 | 0.149
2 | TCTCGGAGGACGCGAAGGTCAGAGCTTTCCAGAG | 3.03 | 2.26 | 2.1 | 0.401 | 1.67 | 1.84 | 0.0235 | 0.488
3 | CAAACTAGGTCACGAAAGGTCACAGTCGAATGAC | 6.08 | 7.72 | 8.69 | 2.05 | 7.64 | 5.11 | 3.05 | 2.77
4 | TGGAGTAGGTTAGTCGGGGCATTCAGCCAACATA | 1.41 | 0.219 | 0.355 | -0.608 | 0.023 | 1.48 | 0.985 | 1.24
5 | CGTCAAAGTTCAAGGTAACGCAACAGAAAGCAGC | 3.59 | 5.16 | 6.13 | 4.31 | 4.24 | 2.97 | 1 | 3.74
6 | CCGACTGGGGCAAACGTTACCATACTCAGTACGA | 0.0694 | 0.309 | 0.456 | 0.618 | 0.251 | -0.227 | -0.206 | -0.371
7 | CAAACTAGGTCAAGGTCAAAGCCGGTTTGTGCCA | 5.03 | 6.1 | 6.74 | 2.67 | 5.67 | 4.39 | 3.5 | 3.55
8 | CTCGAAAGGTCGTGCTCAGGGGAGTATACCAAAC | 2.53 | 4.03 | 3.44 | 2.02 | 4 | 2.77 | 0.415 | 1.13
9 | ATCTCTAGGTATAAGTTCAGTGAATCCCGAGGAT | 1.42 | 1.17 | 1.31 | 0.993 | 0.674 | 0.824 | 0.567 | 2.79
10 | CGTCCCAGGTCAGCAGGTCAGTGAAAGCGACGTG | 3.99 | 4.83 | 4.51 | 0.368 | 3.25 | 3.56 | 2.19 | 0.573
11 | CTCGAAAGGTCGTGTTCAGGTGAGTATACCAAAC | 2.87 | 4.55 | 3.44 | 2.35 | 4.3 | 4.17 | 1.16 | 1.16
12 | CGTCCAAGGTCATAGGTCAGTGAAGAGATGACGG | 4.84 | 6.97 | 6.86 | 3.61 | 8.18 | 4.31 | 2.65 | 3.51
13 | CCTAGTTGGTCAGGAGGTCACACAGCGGATATGA | 4.13 | 5.36 | 4.51 | 1.06 | 4.73 | 3.66 | 2.76 | 3.13
14 | ACTATTAGTTGCCTTAGGGCAACCGATACGACGC | 0.893 | 0.429 | 0.732 | 0.351 | 0.447 | 1.46 | 0.815 | 0.176
15 | CCTTACGGGTCACTGACAGGTTATATCATTTGGA | 3.45 | 5.75 | 4.58 | 1.64 | 5.22 | 2.96 | 0.162 | 1.32
16 | ATCGAAAGGTCGTGAGATGAGTATACAGAAAGGC | 2.35 | 4.27 | 3.47 | 0.915 | 5.21 | 2.19 | -0.531 | 0.66
17 | ATATGTAGGTTACATCCGGGTCATTGAGGCTATG | 3 | 3.72 | 2.07 | 1.25 | 3.12 | 3.92 | 2.69 | 2.7
18 | TAGCCTAGGTCATTCGGCCAGTATAGTACGCATC | 3.12 | 3.81 | 4.13 | 1.7 | 2.52 | 2.66 | 0.61 | 1.6
19 | CGTCCAAGGTCAATCCTAGGTCAGTGAAAGCATT | 5.21 | 7.69 | 6.57 | 3.57 | 5.38 | 4.72 | 3.63 | 3.06
20 | GTACCAAGGTAAATAGGTCGTTGATGAGTAGGCG | 0.723 | 0.808 | 0.391 | -0.235 | 0.953 | 0.973 | -0.00878 | 0.628
21 | CTCGATAGGTCGGTTGAGGTGAGTATACGGATAA | 1.02 | 0.724 | 1.15 | -0.0462 | 0.554 | 4.73 | 1.19 | 0.0696
22 | TCGAGTACGTTAGTCGGGGCATTCAGCCAACATA | 0.0909 | -0.237 | -0.247 | 3.19 | -0.238 | -0.142 | -0.507 | 1.51
23 | TAGCCTAGGTCATGCGGACCAGTATAGTGTCGGC | 2.76 | 3.99 | 4.25 | 0.668 | 3.05 | 2.84 | 1.12 | -0.0352
24 | TCGAGTAGGTTACCAATGGGACATTCAGCTTTCT | -0.0362 | 0.634 | 0.55 | 0.448 | 0.451 | 0.207 | -0.766 | -0.643
25 | ATCTCTTGGTAAGACTCAGTTCAGTGAAGAACGC | 0.908 | 0.084 | 0.186 | 0.852 | -0.0369 | 0.736 | 1.13 | 1.76
26 | TCTTGTAGATCAAGCAGGTTGAGAAAGCCTGAGT | -0.543 | -0.355 | -0.321 | 0.479 | -0.0549 | 0.0431 | -0.698 | -0.0523

Row | Sequence | PBM binding z-score [1] | PBM binding z-score [2] | PBM binding z-score [3] | PBM binding z-score [4] | PBM binding z-score [5] | PBM binding z-score [6] | PBM binding z-score [7] | PBM binding z-score [8]
27 | CGTACTGGGCCAAAGGTCATTGATTCCAATGCTC | 4.66 | 5.89 | 4.65 | 1.3 | 6.26 | 3.6 | 0.976 | 2.28
28 | ACTTACGGGTCAACTAGGTTATAGCACGCGTATA | 3.63 | 5.71 | 5.16 | 2.08 | 5.82 | 3.52 | 0.857 | 2.03
29 | GCTGCTAGGTCAACTGATGGACAGCTAAAGCTCG | 3.12 | 4.45 | 5.36 | 1.28 | 2.94 | 2.72 | 0.89 | -0.122
30 | AGAAGGAGGTTATTAAGATCAGGGAATTGCGGTC | 1.32 | 0.881 | 0.837 | 0.39 | 1.36 | 1.18 | 0.884 | 1.23
31 | CCAGACAGGTGAGAAGGTAACTCCGCCTCGATTA | 0.57 | 0.45 | 0.417 | -0.0199 | 0.0477 | 0.0136 | 0.252 | -0.0348
32 | CGAACTAGGTCAAGGACTGTGAATCTCCGCACGC | 2.85 | 3.76 | 4.41 | 1.33 | 2.35 | 2.52 | 1.03 | 0.0818
33 | CGTCCAAGGTCATAGGAGATCAGTGAAGACAGAT | 3.65 | 5.88 | 6.14 | 4.11 | 6.2 | 3.82 | 2.46 | 3.14
34 | ATCTCTAGGTAAAGTTGAGTGAAAGATCGATAGA | -0.112 | 0.406 | 0.593 | -0.00419 | 0.495 | 0.689 | -0.246 | 0.103
35 | GCTGCTAGGTCAACTGATGGTAAGCTAAAGCTCG | 2.98 | 4.25 | 4.92 | 1.14 | 2.73 | 2.9 | 0.776 | -0.0201
36 | CGAACGAGGGCATAAGTTGATAGCAAATGCCGAT | 0.864 | 1.23 | 1.25 | 2.53 | 0.665 | 0.587 | -0.473 | 1.04
37 | TCTTGTAGATCAACAGGAGGTCAAGAAAGATCGA | 3.47 | 4.04 | 2.84 | 0.518 | 3.64 | 3.02 | 0.86 | 0.803
38 | AGAATGAGGTTATCCGTAGATCAGGGAAGAAAGT | 0.958 | 2.14 | 1.08 | 1.82 | 2.29 | 2.33 | 0.663 | 0.958
39 | TCCTGTAGATCAAGCAGGTTAAGAAAGCCTGAGT | 0.0843 | -0.142 | -0.295 | 0.428 | 0.45 | 0.254 | -0.566 | 0.241
40 | AGAATGAGGTTAACATCAGGGAAACAGAATACAT | 0.933 | 2.72 | 2.01 | 1.29 | 3.24 | 2.91 | 0.858 | 0.64
41 | CCTTGCGGGTCACTCCAGGTTATAGCATCGGAGT | 2.74 | 3.99 | 3.63 | 1.43 | 3.78 | 4.98 | 0.573 | 1.2
42 | ACTTACAGGTCAACGAGGTTATAGCACGCGTATA | 4.19 | 5.93 | 5.75 | 2.76 | 5.89 | 4.02 | 1.8 | 4.27
43 | CCTACTGGGCCATTCAGAGTTCATTGATCATATG | 2.64 | 2.54 | 1.23 | 2.26 | 1.28 | 1.12 | 0.0171 | 5.74
44 | CTACCAACGTGAACAAGGTCGTTGATTACTATTC | 1.42 | 0.533 | 0.432 | 1.53 | 0.896 | 1.82 | 1.41 | 1.88
45 | TCTAGCAGGCCAGAGGGTCTCTCAAGAGGTACGG | -0.406 | -0.564 | -0.595 | -0.155 | -0.223 | -1.48 | -0.98 | -0.83
46 | CAAGCTAGGTCAAGGTCAAAGTCGGTTTGTGCCA | 4.92 | 6.04 | 6.71 | 2.89 | 5.73 | 4.39 | 3.51 | 4.44
47 | TCTTGCAGATCAATAGAGGTTAAGAAAGTGCGCT | 1.01 | 0.797 | 0.305 | 0.292 | 1.37 | 2.42 | -0.532 | -0.0844
48 | CCGACTGGGGCAAGGTTACAATAACGCACAGCCA | 1.47 | 1.1 | 1.24 | -0.315 | 1.27 | 1.09 | -0.205 | 0.439
49 | ATCTCTAGGTATAGTTCAGTGAAAGATCGATAGA | 1.4 | 0.857 | 1 | 0.996 | 0.686 | 0.473 | 0.453 | 1.12
50 | CCGACTTGGGCAAGGTTACCATAACGCACAGCCA | 0.919 | 0.796 | 0.586 | 0.164 | 1.05 | 1.17 | 0.449 | 0.117
51 | TCATATAGGTAAAAGGTGAAAGGCGGTGTGGTAA | 1.54 | 1.65 | 0.736 | 1.76 | 2.97 | 1.56 | 0.329 | 0.251
52 | TAGCCTATGTCATTGGGCCAGTATAGTACGCATC | -0.0367 | 0.242 | 0.413 | -0.587 | 0.472 | -0.314 | -0.671 | -0.244
